This is an account of results in PubChem BioAssay AID1117361 (Southern Research Institute, 2015).

The structures appear in SMILES notation. Screen size: about 3,600 compounds; about 900 (25%) were called active. How the calls were made is not given here. These entries were drawn from the full list. Results with a measured potency or affinity are listed apart.

This experiment addresses Protein Tat (Human immunodeficiency virus type 1 group M subtype B (isolate HXB2)) (UniProt P04608). Description: HIV-1 Tat–TAR interaction blockers – biochemical, fluorescence polarization, FAM-labeled TAR RNA, counter-screen for Vif-APOBEC3G degradation inhibitor project, dose response (AID 1117361). Particulars: Tat-TAR RNA binding; series mostly up to 100 µM.
For `CC1(C)Cc2ccccc2C(/C(=N/O)C(N)=O)=N1`, the outcome was inactive. Under `COc1ccc2cnn(CCOc3cc(C)ccc3C(C)C)c(=O)c2c1OC` stands “inactive”. Take `Cc1nc(N(C)C)c2sc(=S)n(C)c2n1`: the compound was classed as inactive. Turning to `Cc1cccc(NC(=O)CSc2nnc(CCC(=O)Nc3ccc(C)c(Cl)c3)n2C)c1`, the compound was called inactive. For `CCCCc1nccn1CCn1ccnc1CCCC`, the call was inactive.

As to `CCc1ccc(C2C(C(C)=O)=C(C(=O)OC)Nc3nnnn32)cc1` (configuration not stated), the compound was called inactive. Under `COc1ccc(S(=O)(=O)Nc2cc(SCC(=O)O)c(O)c3ccccc23)cc1` stands “inactive”; under `COC(=O)COc1ccc(S(=O)(=O)Nc2ccc(C(N)=O)cc2)cc1C`, “inactive”. In the case of `CCc1ccc(CCC(=O)Nc2ccc(S(N)(=O)=O)cc2)o1`, the result was inactive.

With `Cc1onc(-c2ccccc2)c1CNC(=O)C1COc2ccccc2O1` (configuration not stated), the result was inactive. On to `CCc1cccc(NC(=O)Cn2ncn3c(cc4ccccc43)c2=O)c1`, for which the result was inactive.

`O=S(=O)(c1ccc(OCc2nc3ccccc3s2)c(Cl)c1)N1CCOCC1`: the call was inactive. For `COc1ccc(C(=O)N2CC3(C)CC2CC(C)(C)C3)cc1` (configuration not stated), the result was inactive. Under `Cc1ccc(OCCN2CCCCCC2)c(C)c1` stands “inactive”. Under `CC1CCCCC1NC(=S)Nc1cccc(S(=O)(=O)N(C)C)c1` (configuration not stated) stands “inactive”; under `COc1cccc(/C=N/NC(=O)c2cnccn2)c1O`, “inactive”; under `CCN(CC)S(=O)(=O)c1cccc(NN=c2c(=O)c3ccccc3c2=O)c1`, “inactive”.

Turning to `CN(C)S(=O)(=O)c1ccc(NC(=O)c2cc3ccccc3o2)cc1`, the compound was called inactive. The same measure for `CCn1c(C)nc2cc(C(=O)NNC(=O)CCC3CCCCC3)ccc21`: “inactive”; for `Cc1cc(SCC(=O)N/N=C/c2ccc(O)c(O)c2O)c(C)cc1Br`: “inactive”; for `Cc1c(/C=N\NC(=O)c2csc3ccccc23)cnn1C`: “inactive”. Under `Cc1cccc(N/C=C/C(=C(C#N)C#N)N(C)C)c1` stands “inactive”; under `CNC(=O)CN(C)S(=O)(=O)c1ccc(F)cc1`, “inactive”. Under `C=CCSc1nnc(NC(=O)CSc2nnc(C)s2)s1` stands “inactive”. With `COc1ccc(C(=O)n2nc(-c3ccccc3)nc2SC)cc1`, the compound was called inactive.

Consider `CCOc1ccc(NC(=O)C2CCCN(S(=O)(=O)c3c(C)n[nH]c3C)C2)cc1` (configuration not stated), for which the call was inactive. The same measure for `CCCNC(=O)Cn1c2ccccc2c2nc(=O)cc(C)n21`: “inactive”; for `CCOC(=O)c1c(C)[nH]c(C(=O)CSc2nnc(C3CC3)n2N)c1C`: “inactive”. Under `CN(C)S(=O)(=O)N1CCN(c2ccc(Cl)cc2)CC1` stands “inactive”; under `CCCC(=O)NC(C)C(c1cccs1)N1CCN(C)CC1` (configuration not stated), “inactive”. The same measure for `Cc1ccc(S(=O)(=O)N(C)c2ccccc2C(=O)N2CCCC2)cc1`: “inactive”. Turning to `COc1cc(C(=O)NNC(=S)NCc2ccco2)cc(OC)c1OC`, the call was inactive. In the case of `COc1ccc(C(=O)NCc2cccnc2)cc1OC`, the result was inactive. Under `COc1ccc(CCNC(=O)Cn2nnc(-c3cccc(OC)c3OC)n2)cc1OC` stands “inactive”; under `O=C(NCc1ccco1)c1ccc2snnc2c1`, “inactive”.

Turning to `O=C(CCS(=O)(=O)c1cccs1)Nc1ccc(C(=O)NCc2ccccc2)cc1`, the result was inactive. `O=C(Cc1ncn[nH]1)NCCc1ccccc1`: the outcome was inactive. Under `CC(C)(C)c1ccc(S(=O)(=O)NCc2ccc(C(=O)NCc3ccccn3)cc2)cc1` stands “inactive”. Under `CCS(=O)(=O)N1CCC(C(=O)NCc2ccccn2)CC1` stands “inactive”.

With `O=C(NCCc1ccccc1)c1ccc2c(c1)N(Cc1ccccc1)C(=O)CS2=O` (configuration not stated), the compound was classed as inactive.

As to `CC(c1nnc(SCn2nnc3ccccc3c2=O)n1-c1ccc(Cl)cc1)N(C)C` (configuration not stated), the result was inactive.

As for `COc1cccc(-c2nc(CS(=O)(=O)CC(=O)NC3CC3)c(C)o2)c1`, the result was inactive. `CCOc1ccc(N2CC(C(=O)NCC(=O)Nc3ccc(F)c(F)c3F)CC2=O)cc1` (configuration not stated): the outcome was inactive.

For `NS(=O)(=O)c1ccc(NC(=O)c2ccccc2C(=O)N2CCCCC2)cc1`, the compound was classed as inactive. Under `CCN(C(=O)CCc1nc(-c2ccccc2F)no1)c1cc(OC)ccc1OC` stands “inactive”; under `COc1ccccc1NC(=O)COC(=O)c1cc2c(s1)CCC2`, “inactive”; under `CCOC(=O)c1cccc2c(=O)c(C(=O)c3ccc(Cl)cc3)c(C(=O)OC)[nH]c12`, “inactive”. Under `C/C(=N\OC(=O)c1ccc(F)cc1)c1sc(-c2ccccc2)nc1C` stands “inactive”. Under `CC1CCc2cc(F)ccc2N1C(=O)C1(C)CC1(Cl)Cl` (configuration not stated) stands “inactive”; under `C/C(=N\O)C(=O)NCc1ccccn1`, “inactive”; under `O=C(NCc1ccccn1)c1ccc(Cn2cc(Br)cn2)o1`, “inactive”. For `O=C(NC1=CC(=O)c2ccccc2C1=O)c1ccccc1`, the compound was classed as inactive. Turning to `Cc1ccc(NC(=O)CNC(=O)COc2ccccc2)nc1`, the result was inactive.

Turning to `COc1ccc2cc(C(=O)N3CCOCC3)sc(=O)c2c1OC`, the outcome was inactive. The same measure for `COc1ccccc1/C=C/C=C1N=C(/C=C/c2ccc(Cl)cc2)OC/1=O`: “inactive”.

Take `COc1ccc(/C=C(/NC(C)=O)C(=O)O)cc1`: the compound was called inactive. The same measure for `COc1ccc(/C=C/C(=O)NC(=S)Nc2ccccn2)cc1`: “inactive”. Under `COc1ccc(OC)c(/C(O)=C/C(=O)C(=O)Nc2ccccc2OC)c1` stands “inactive”. Under `CN1C(=O)CC(N2CCN(C(=O)c3ccccc3)CC2)C1=O` (configuration not stated) stands “inactive”; under `Cc1cc(-n2ccnc2)n2c(nc3ccccc32)c1C#N`, “inactive”. On to `COc1cc(-n2cnnn2)ccc1S(=O)(=O)N1CCOCC1`, for which the compound was classed as inactive. With `CCCn1c(=O)c(-c2ccccc2)c(O)c2ccccc21`, the outcome was inactive. The same measure for `O=C1c2ccccc2S(=O)(=O)N1CC(O)COc1ccc(Br)cc1` (configuration not stated): “inactive”; for `CCOC(=O)C1C(c2ccc(O)c(OCC)c2)NC(=S)NC1(O)C(F)(F)F` (configuration not stated): “inactive”. The same measure for `CS(=O)(=O)c1ccc(Cl)c(NC(=O)COC(=O)COc2ccc3c(c2)CCC3)c1`: “inactive”; for `COc1ccc(CNC(=O)CN(CC2CCCO2)C(=O)CNS(=O)(=O)c2ccc(C)cc2)cc1` (configuration not stated): “inactive”. For `COc1ccc(OC)c(NC(=O)c2[nH]c(C)c(C(C)=O)c2C)c1`, the result was inactive. Under `COc1ccc(OC)c(/C(O)=C/C(=O)C(=O)Nc2cc(C)ccc2OC)c1` stands “inactive”; under `COc1cccc(CNC(=O)Cn2c(=O)oc3ccccc32)c1OC`, “inactive”.

With `COc1ccc(CC(=O)OCc2cc3ccc(C)cc3[nH]c2=O)cc1`, the call was inactive. Under `N=c1sccn1CC(=O)Nc1ccc2c(c1)CCC2` stands “inactive”; under `COc1ccc(OC)c(C2C(C(=O)c3cc4ccccc4o3)=C(O)C(=O)N2c2cc(C)on2)c1` (configuration not stated), “inactive”.
